# Measurements reported in PubChem BioAssay AID743366 (National Center for Advancing Translational Sciences (NCATS), 2014).
# Test: qHTS profiling of inhibitors of Plasmodium falciparum (HB3) proliferation (acoustic dispense)
# Details: P. falciparum HB3 in erythrocytes, SYBR Green, 72 h; at 49.8 µM (top of the series) unless noted
# Excerpt: Plasmodium falciparum is a virulent malarial parasite that kills 1-2 million people worldwide each year. Transmitted by mosquitoes, the sporozoite form of the parasite enters the blood stream to infect hepatocytes, where they become merozoites that infect red blood cells (erythrocytes). Within erythrocytes, merozoites begin a […] cycle of growth and division, after which the parasite is released to infect new red blood cells. Gametocytes, which form within erythrocytes as well, circulate in the bloodstream and are ingested by the mosquito, thereby completing the life cycle. To profile malarial isolates for differential chemical responses and to identify inhibitors of malarial growth, an assay that measures P. falciparum growth and replication within erythrocytes was employed. This assay uses a DNA binding fluorescent dye (SYBR Green) to detect parasite DNA following cell lysis. Because mature erythrocytes lack DNA, only Plasmodium-derived DNA is detected.
# The SYBR Green viability assay was adapted from a method described previously (Plouffe et al., 2008). For screening 3 ul culture medium was dispensed into 1536 well black clear bottom plates (Aurora Biotechnologies) using a Multidrop Combi (Thermo Fisher Scientific Inc.), 23 nL of compounds in DMSO were added by an acoustic dispenser (EDC Biosystems), and 5 ul of erythrocytes infected with P. falciparum (0.3% parasitemia, 2.5% hematocrit final concentration) were added. The plates were incubated at 37 C in a humidified incubator in 5% CO2 for 72 h, and 2 ul lysis buffer (20 mM Tris HCl, 10 mM EDTA, 0.16% saponin, 1.6% triton X, 10X SYBR Green I supplied as 10,000X […] by Invitrogen) was added to each well. The plates were mixed for 25 sec with gentle shaking and incubated overnight at room temperature in the dark. The following morning, fluorescence intensity at 485(14) nm excitation and 535(25) nm emission wavelengths was measured on an EnVision (Perkin Elmer) plate reader. Plate reads were normalized relative to the control inhibitor (0.29 uM artemisinin) and vehicle (DMSO) wells present on each plate and then corrected by an algorithm using vehicle-only control plates at the beginning and end of the compound plate stack.
row,Structure (SMILES),"activity (normalised, proliferation)"
1,CC(C)N=C(N)N=C(N)Nc1ccc(Cl)cc1,-0.113%
2,C=CCNc1c(O)cc2c(O)c1C[C@@H](C)C[C@H](OC)[C@@H](O)[C@@H](C)C=C(C)[C@H](OC(N)=O)[C@@H](OC)C=CC=C(C)C(=O)N2,-1.74%
3,COC(=O)c1ccc2c(C(=Nc3ccc(N(C)C(=O)CN4CCN(C)CC4)cc3)c3ccccc3)c(O)[nH]c2c1,35.3%
4,Clc1ccc2c(N3CCN(CCCN4CCN(c5ccnc6cc(Cl)ccc56)CC4)CC3)ccnc2c1,-2.19% [at 23.2 µM]
5,CN[C@@H](C)C(=O)N[C@H]1CCCC[C@H]2CC[C@@H](C(=O)N[C@@H](c3ccccc3)c3cn(CCCCc4ccc(CCCCn5cc([C@@H](NC(=O)[C@@H]6CC[C@@H]7CCCC[C@H](NC(=O)[C@H](C)NC)C(=O)N76)c6ccccc6)nn5)cc4)nn3)N2C1=O,0.411%
6,Cn1c(=O)c(-c2c(Cl)cccc2Cl)cc2cnc(Nc3cccc(C(=O)O)c3)nc21,16.3%
7,C=C[C@@H]1CN2CC[C@@H]1C[C@H]2[C@H](O)c1ccnc2ccc(OC)cc12,0.317%
8,CN([C@@H](Cc1ccc(OS(=O)(=O)c2cccc3cnccc23)cc1)C(=O)N1CCN(c2ccccc2)CC1)S(=O)(=O)c1cccc2cnccc12,0.0465%
9,CCCC[C@@H]1C[C@@H](C(=O)NC([C@H](C)Cl)[C@H]2O[C@H](S)[C@H](O)[C@@H](O)[C@@H]2O)N(C)C1 (stereo not given in full),3.44%
10,CC(C)[C@H](C(=O)Nc1ccc(C(=O)NO)cc1)c1ccccc1,-0.656%
11,CS[C@H]1SC[C@@H]2C(=O)N(C)[C@H](C(C)C)C(=O)OC[C@H](NC(=O)c3cnc4ccccc4n3)C(=O)N[C@H](C)C(=O)N(C)[C@@H]1C(=O)N(C)[C@H](C(C)C)C(=O)OC[C@H](NC(=O)c1cnc3ccccc3n1)C(=O)N[C@H](C)C(=O)N2C,1.22%
12,O[C@H](c1cc(C(F)(F)F)nc2c(C(F)(F)F)cccc12)[C@H]1CCCCN1,3.25% [at 23.2 µM]
13,CCCCN(CCCC)CCC(O)c1cc2c(Cl)cc(Cl)cc2c2cc(C(F)(F)F)ccc12 (stereo not given),-0.0223% [at 23.2 µM]
14,CC[C@@]1(O)C[C@H](O[C@H]2C[C@H](N(C)C)[C@H](O[C@H]3C[C@H](O)[C@H](O[C@H]4CCC(=O)[C@H](C)O4)[C@H](C)O3)[C@H](C)O2)c2c(cc3c(c2O)C(=O)c2c(O)cccc2C3=O)[C@@H]1C(=O)OC,-2.68%
15,CCNC(=O)c1noc(-c2cc(C(C)C)c(O)cc2O)c1-c1ccc(CN2CCOCC2)cc1,117%
16,C=CCNC1=C2C[C@@H](C)C[C@H](OC)[C@@H](O)[C@@H](C)C=C(C)[C@H](OC(N)=O)[C@@H](OC)C=CC=C(C)C(=O)NC(=CC1=O)C2=O,-2.45%
17,Cc1cn[nH]c1,39.3%
18,C[C@H]1c2cccc(O)c2C(O)=C2C(=O)[C@]3(O)C(O)=C(C(N)=O)C(=O)[C@@H](N(C)C)[C@@H]3[C@@H](O)[C@@H]21,2.34%
19,CCOC(=O)[C@H](CCc1ccccc1)N[C@H]1CS[C@H](c2cccs2)CN(CC(=O)O)C1=O,67.9%
20,CO[C@H]1C=CO[C@@]2(C)Oc3c(C)c(O)c4c(O)c(c(C=NN5CCN(C)CC5)c(O)c4c3C2=O)NC(=O)C(C)=CC=C[C@H](C)[C@H](O)[C@@H](C)[C@@H](O)[C@@H](C)[C@H](OC(C)=O)[C@H]1C,-0.914% [at 16.5 µM]

row,Structure (SMILES),"activity (normalised, proliferation)"
1,CCCCCCCCCCOc1cc2c(=O)c(C(=O)OCC)c[nH]c2cc1OCC,-0.332%
2,CO[C@H]1C=CC=C(C)C(=O)NC2=CC(=O)C(NCCN(C)C)=C(C[C@@H](C)C[C@H](OC)[C@@H](O)[C@@H](C)C=C(C)[C@@H]1OC(N)=O)C2=O,-0.262%
3,Cc1[nH]c2ccccc2c1CCNCc1ccc(C=CC(=O)NO)cc1,-2.24%
4,OB1OCc2cc(F)ccc21,0.13%
5,CSc1cccc(Nc2ncc3cc(-c4c(Cl)cccc4Cl)c(=O)n(C)c3n2)c1,3%
6,CN(C)c1ccc(C(=C2C=CC(=[N+](C)C)C=C2)c2ccc(N(C)C)cc2)cc1,108%
7,COc1ncc(-c2ccc3nccc(-c4ccnnc4)c3c2)cc1NS(=O)(=O)c1ccc(F)cc1F,-1.51%
8,O=C1c2ccccc2-[n+]2ccc3c([nH]c4ccccc43)c21,4.27%
9,CC[C@]1(O)C[C@H]2CN(CCC3=c4ccccc4=N[C]3[C@@](C(=O)OC)(c3cc4c(cc3OC)N(C)[C@H]3[C@@](O)(C(N)=O)[C@H](O)[C@]5(CC)C=CCN6CC[C@]43[C@@H]65)C2)C1,2.35%
10,NC1CCC(Nc2nc(Nc3ccc(C(=O)N4CCCCC4)cc3)c3ncn(-c4cccc(F)c4)c3n2)CC1 (stereo not given),-0.546%
11,C#Cc1cccc(Nc2ncnc3cc(OC)c(OCCCCCCC(=O)NO)cc23)c1,-0.996%
12,CS(=O)(=O)CCNCc1ccc(-c2ccc3ncnc(Nc4ccc(OCc5cccc(F)c5)c(Cl)c4)c3c2)o1,7.39%
13,CCn1nnc2c(N3CCOCC3)nc(-c3ccc(NC(=O)Nc4ccc(C(=O)N5CCN(C)CC5)cc4)cc3)nc21,4.68%
14,FC(F)c1nc2ccccc2n1-c1nc(N2CCOCC2)nc(N2CCOCC2)n1,25.3%
15,CN[C@@H]1C[C@H]2O[C@@](C)([C@H]1OC)n1c3ccccc3c3c4c(c5c6ccccc6n2c5c31)C(=O)N[C@H]4O,-0.206%
16,CO[C@@H]1C(N(C)C(=O)c2ccccc2)C[C@H]2O[C@]1(C)n1c3ccccc3c3c4c(c5c6ccccc6n2c5c31)C(=O)NC4=O (stereo not given in full),17.3%
17,COc1ccc(-c2cc3c(C)nc(N)nc3n(C3CCC(OCCO)CC3)c2=O)cn1 (stereo not given),-1.37%
18,COCCn1c2c([n+](Cc3cnccn3)c1C)C(=O)c1ccccc1C2=O,-1.3%
19,NC(=NCCCCCCN=C(N)N=C(N)Nc1ccc(Cl)cc1)N=C(N)Nc1ccc(Cl)cc1,8.37%
20,Cn1cnc(=N)c2[nH]cnc21,1.41%
